# An excerpt weighted towards active compounds, which were near 9.7% of everything screened.
# BAP1 block: blocks human BAP1 ubiquitin-AMC hydrolysis; Q92560; 72,000 compounds, 0.48% hits; calls only at 20 µM; recombinant BAP1, Ub-AMC hydrolysis fluorescence kinetic; hits give low values;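 active means activity remaining at or below 50% of control, provided the compound also passes the data quality filters; inactive means the rest, including low values that fail the filters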
# Abs 340nm: compound absorbs light at 340 nm; compound absorbance at 340 nm, fold over control; fold change at 10 µM; 65,000 tested, under 10 active;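 active means at 10 µM dose, initial 340 nm absorbance at least 2 fold that of control wells; inactive means change under 2 fold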;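 further: initial absorbance extrapolated from kinetic A340 decline of NADH oxidation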
# WNV NS2B-NS3 inh: WNV NS2B-NS3 proteinase inhibition; P06935; 65,000 compounds, 0.18% hits; WNV NS2B-NS3 protease, fluorogenic substrate Ex360/Em465; hits give low values; AID 577; z-score (no concentration beside the values); in the data active means z-score below about -3
# M1 agonist: M1 muscarinic receptor agonism; CHO-M1 cells, Fluo-4 calcium fluorescence, agonist mode; hits give high values; B-score at 10 µM; 64,000 compounds, 3% hits; AID 626;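 active means fluorescence rise, raw or as B-score row- and column-corrected plate score, outside the 99.7% band of its plate's samples, either direction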
# M1 antagonist: M1 muscarinic receptor (rat) antagonism | P08482 | CHO-M1 cells, Fluo-4 calcium, ACh EC80 antagonist mode; hits give low values | B-score at 10 µM | 64,000 compounds, 3.4% hits | AID 628;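 active means calcium fluorescence response, raw or row-and-column corrected B-score, differing from the plate sample mean either way at a set confidence level, mostly lower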
# Fluor 339 460: intrinsic fluorescence of library compounds, ex339/em460 – biochemical, MLSMR library, data from DPM-DC assay, artefact control, profiling panel | fluorescence fold increase at 10 µM | compound autofluorescence, ex339/em460 nm, NADH buffer; hits give high values; 1 = no-compound wells, NADH background | 65,000 compounds, 5.5% hits | AID 709;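 active means at 10 µM, mean starting fluorescence two-fold or more over control wells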;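 further: signal is the first read of a kinetic run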
# BAP1 inh conf: BAP1 (human) enzyme inhibition, confirmed | shares compounds with BAP1 block | purified BAP1, Ub-ethyl ester hydrolysis, HPLC; hits give low values | % of control activity, % at 20 µM | 310 compounds, 8% hits | AID 753;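 active means percent of control activity at or below 60%; inconclusive means HPLC trace unusable from injection failure or solvent front hiding peaks; inactive means the rest, plus ubiquitin peak ratio over a set limit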
# M1 agonist conf: confirmation of rat M1 muscarinic receptor agonists; shares compounds with M1 agonist; CHO-M1 cells, Fluo-4 calcium fluorescence, agonist mode; actives lie on both sides; fluorescence change (max-min) at 10 µM; 1,700 compounds, 19% hits;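 active means fluorescence change differs from the solvent-only DMSO control mean at a set confidence level in both duplicate runs; inconclusive means differs from solvent-only control mean in just one of two runs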;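 further: an EC20 dose of acetylcholine follows compound addition during the same imaging run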
# M4 agonist ctr: rat M4 muscarinic agonism, M1 counter-screen. shares compounds with M1 agonist. CHO M4/Gqi5 cells, Fluo-4 calcium fluorescence, agonist mode; actives lie on both sides. fluorescence change (max-min) at 10 µM. 1,700 compounds, 9% hits;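 active means fluorescence change differing from the plate's solvent-only control wells at 99.7% confidence in both duplicates, whether higher or lower; inconclusive means differs from solvent controls in only one of two duplicates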
# M1 antag confirm: M1 muscarinic receptor (rat) antagonism, confirmed | shares compounds with M1 antagonist | CHO-M1 cells, Fluo-4 calcium, ACh EC80 antagonism; hits give low values | calcium response (max-min fluorescence) at 10 µM | 1,700 compounds, 43% hits;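 active means calcium response below the same-plate mean of wells given acetylcholine alone at its 80%-effect dose, minus 3 SD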
# mGluR4 antag: selectivity test for M1 antagonists: human mGluR4 receptor. 1,700 compounds, 0.9% hits. shares compounds with M1 antagonist. CHO-mGluR4 calcium flux, Fluo-4 fluorescence, glutamate EC80; hits give low values. fluorescence response (max-min) at 10 µM. AID 678;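 active means fluorescence response below the plate's average for near-maximal glutamate wells, less 3 SD of those wells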;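 further: raw unnormalized fluorescence span taken in the window right after glutamate addition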
# Numbers stand for hits; – = inactive; ? = inconclusive; · = no result given; + = active, no number.
SMILES,BAP1 block,Abs 340nm,WNV NS2B-NS3 inh,M1 agonist,M1 antagonist,Fluor 339 460,M1 agonist conf,M4 agonist ctr,others
CCCCn1c(O)c(C(CC)=NCc2ccc3c(c2)OCO3)c(=O)[nH]c1=O,–,–,–,4.3,–,–,–,–,
O=S1(=O)CC2(N3CCOCC3)CCCCCCC21 (configuration not stated),–,–,–,2.9,–,–,–,–,
Nc1ccccc1C(=O)c1ccccc1,–,–,–,–,–,–,·,·,
COc1ccccc1CC1/C(=N/O)C2CCN1CC2 (configuration not stated),–,–,–,–,-2.6,–,·,·,M1 antag confirm=–;mGluR4 antag=–
NC(Cn1oc(=O)[nH]c1=O)C(=O)O (configuration not stated),–,·,·,·,·,·,·,·,
CCn1nc(-c2ccccc2)nc2c(=O)n(C)c(=O)nc1-2,–,–,–,25,–,–,187,?,
COc1ccc(P2(=O)Nc3ccccc3N2)cc1,–,–,–,8.4,–,–,154,163,
CN1CC=C2C(C#N)=C(N)C(C#N)(C#N)C(c3ccncc3)C2C1 (configuration not stated),–,–,–,78,–,2,242,212,
Cc1c(N=Cc2c(O)n(CCc3ccc(F)cc3)c(=O)[nH]c2=O)c(=O)n(-c2ccccc2)n1C,–,–,–,–,-4.8,–,·,·,M1 antag confirm=259;mGluR4 antag=–
O=[N+]([O-])c1ccc(NCCCN2CCOCC2)c2cccnc12,–,·,·,·,·,·,·,·,
O=C(c1cc(-c2cccnc2)nc2ccc(Cl)cc12)N1CCC2(CC1)OCCO2,–,–,–,2.8,–,–,-35,–,
COCCOC(=O)c1c(N)n(Cc2ccco2)c2nc3ccccc3nc12,·,–,–,–,–,2.3,·,·,BAP1 inh conf=–
COc1ccc(Br)cc1CN1CCN(CCO)CC1,–,–,–,–,–,–,·,·,
CCCCOc1ccc(CC2C(=O)N(C)C(=O)N(C)C2=O)cc1,–,–,–,–,–,–,·,·,
CCCCCCOc1ccc(CN2CCN(CCO)CC2)cc1,–,–,–,–,-5.3,–,·,·,M1 antag confirm=366;mGluR4 antag=–
CNCC(O)c1cccc(OC(=O)c2ccccc2C)c1 (configuration not stated),–,–,–,-3.3,–,–,–,?,
CC(=O)OCC1=C(C(=O)[O-])N2C(=O)[C@@H](NC(=O)CCC[C@@H](N)C(=O)[O-])[C@H]2SC1.[Zn+2],–,·,·,·,·,·,·,·,
O=S1(=O)CC2(N3CCOCC3)CCCCC21 (configuration not stated),–,–,–,–,–,–,·,·,
CCCC(=O)OCC[N+](C)(C)C,–,–,–,40,-7.7,–,378,–,
COC(=O)C(O)(c1ccc(N(C)S(=O)(=O)c2ccccc2)cc1)C(F)(F)F (configuration not stated),–,–,–,–,-11,–,·,·,M1 antag confirm=–;mGluR4 antag=–
C=CCN1C[C@@H](C)N([C@H](c2ccc(C(=O)N(CC)CC)cc2)c2cccc(OC)c2)C[C@@H]1C,–,·,·,·,·,·,·,·,
O=C(Nc1ccc(Br)cc1C(=O)c1ccccc1Cl)c1cccs1,–,·,·,·,·,·,·,·,
Nc1ncnc2c1ncn2[C@@H]1O[C@H](COP(=O)(O)CP(=O)(O)OP(=O)(O)O)[C@H](O)C1O (some centres not stated),–,·,·,·,·,·,·,·,
COc1cc(Br)cc(CN2CCN(C)CC2)c1O,–,–,–,–,-3.9,–,·,·,M1 antag confirm=378;mGluR4 antag=–
CC(=NCCCN1CCCCC1)c1c(O)n(Cc2ccccc2)c(=O)[nH]c1=O,–,–,–,–,–,–,·,·,
CCCCn1c(=O)c(C(=O)NCc2ccncc2)c(O)c2ccccc21,+,–,–,–,–,–,·,·,BAP1 inh conf=–
Cc1ccc(C(=O)C2CN3CCC2CC3)cc1 (configuration not stated),–,–,–,12,–,–,–,?,
